AMA1 RON2 block = qHTS for Inhibitors of AMA1-RON; Towards Development of Antimalarial Drug Lead: Primary Screen; Potency, µM (doses to about 58.2 µM), without a hit: at the highest dose activity change, negative = inhibition, actives largely listed as inhibitors; AlphaScreen AMA1-biotinylated RON2 peptide binding; AID 720542, 2013; 360,000 tested, 0.2% active;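 further: 0% = vehicle wells and -100% = peptide control; nearly all actives have a fitted effect of over 45% in size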
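AMA1 (3D7) with his tag at 25 nM final met compounds first, then biotinylated RON2 peptide at 25 nM; detection used donor plus acceptor beads, 10 µg/mL apiece, read by AlphaScreen after 30 min at room temperature.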
Pf growth 48h = Primary qHTS for delayed death inhibitors of the malarial parasite plastid, 48 hour incubation; P. falciparum luciferase growth in erythrocytes, 48 h; Potency, µM (titrated, usually from 28.7 µM), inactives show at the highest dose activity change, negative = inhibition, usual class: inhibitors; 310,000 tested, 5.9% active; further: on the % scale 0 is the no-effect control and ±100 the full control effect
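Luciferase-expressing P. falciparum in infected erythrocytes (2% hematocrit, 0.1% parasitemia final) in RPMI 1640/0.5% Albumax were exposed to compound for 48 hours at 37 C, 5% CO2; growth read as luminescence.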
SARS PLP yeast = qHTS of Yeast-based Assay for SARS-CoV PLP; S. cerevisiae expressing SARS-CoV PLpro, growth rescue; 330,000 tested, 0.19% active; Potency, µM (doses to about 32.9 µM), inactives show top-dose activity, positive = growth rescue, hits mostly activators; AID 485353, 2010; calls by dose curve; further: 0% is about no effect; nearly all actives have a fitted effect of over 55% in size
Pf growth 96h = Primary qHTS for delayed death inhibitors of the malarial parasite plastid, 96 hour incubation. P. falciparum luciferase reporter growth, 96 h. Potency, µM (series often up to 28.7 µM), inactives show at the highest dose activity change, negative = inhibition, most hits filed as inhibitors. 320,000 tested, 6.9% active. AID 504834, 2011; further: on the % scale 0 is the no-effect control and ±100 the full control effect
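96 h incubation, 37 C, 5% CO2, of luciferase-reporter P. falciparum-infected RBCs (2% hematocrit, 0.05% parasitemia final) with test compounds; endpoint luminescence.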
HCV inhibitor = qHTS Assay for Inhibitors of Hepatitis C Virus (HCV) | Potency, µM (series often up to 41.8 µM), for inactives: at the top dose activity change, negative = inhibition, usual class: inhibitors | AID 651820, 2012 | Huh7.5.1 HCVcc-Cre infection, luciferase reporter, 44 h | 340,000 tested, 3.4% active; further: on the % scale 0 is the no-effect control and ±100 the full control effect
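A cell-based infection assay in which seeded cells (1,000 per well) receive test compound after 4 h, are inoculated with HCVcc-Cre at approximately 0.5 moi, and are incubated 44 h before luminescence detection.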
NS1 inh = qHTS Assay for Inhibitors of Influenza NS1 Protein Function. Potency, µM (series often up to 46.1 µM), for the others: at the highest dose activity, positive = more growth. 270,000 tested, 0.4% active. AID 2326, 2010; calls by dose curve; further: actives are rising curves; nearly all actives have a fitted effect of over 50% in size
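A cell-based growth assay was used: compounds that relieve NS1-induced slow growth of budding yeast raise OD600. Assay medium was yeast nitrogen base with ammonium sulphate and -URA supplement, pH 6.0, with 2% galactose.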
The depositor's hits bear a star; ? = inconclusive; / = not tested or not shown; [ ] = remark or other dose. Most compounds without a hit are left out; they make up all but 12% or so of the library. Unless noted, the call rests on the fitted dose curve; in most records, active means well fitted curve in the direction sought with a large enough effect; inconclusive means small, poorly fitted or top-dose-only effect, or another doubt; inactive means no such curve, though single readings can be large; an effect the other way counts as inactive or inconclusive. Potency means the concentration at half of the fitted maximal effect.

SMILES	AMA1 RON2 block	Pf growth 48h	SARS PLP yeast	Pf growth 96h	HCV inhibitor	NS1 inh
N#CCCN(Cc1cccnc1)C(=S)NC(=O)C1CC1	/	?	1%	-4%	/	-2%
Cc1ccc(N(CCC#N)C(=O)COC(=O)c2ccccc2SCC(=O)N2CCCC2)cc1	73%	?	/	?	?	/
COc1ccc(Nc2nc3ccccc3c(=O)[nH]2)cc1	-9%	2.1µM*	3%	4.7µM*	6%	-8%
Cc1ccccc1-n1nnnc1SCC(=O)Nc1ccc(N2CCN(C)CC2)cc1	0%	-20%	-6%	-2%	-22%	-3%
Cc1cc2oc(=O)c(CC(=O)NCCCN(C)C)c(C)c2c2occ(C(C)(C)C)c12	11%	2.6µM*	-1%	1.9µM*	10µM*	2%
Cc1ccc(C)n1-c1ccc(N(C)C)cc1	28µM*	14%	-3%	?	-27%	/
COc1ccc(O)c(/C=N/NC(=O)c2ccc(N3CCCC3=O)cc2)c1	12%	?	2%	47%	11µM*	6%
COc1nc(Nc2ccc(OC)c(Cl)c2)nc(OC)n1	-4%	8.3µM*	1%	-16%	?	-6%
COc1ccc2nc(N3CCN(C(=O)C4COc5ccccc5O4)CC3)sc2c1 (stereo not drawn)	?	5%	2%	36%	?	/
COc1ccc(CNC(=O)CCCC2=NS(=O)(=O)c3ccccc3N2)cc1	0%	13%	3%	10µM*	11%	1%
COc1cccc(-n2sc3c(c2=S)-c2cc(OC)ccc2NC3(C)C)c1	22µM*	?	3%	?	10µM*	17%
CC1Cc2cc(S(=O)(=O)N3CCN(c4ccc(Cl)cc4)CC3)ccc2N1C(=O)C1CC1 (stereo not drawn)	-4%	?	31%	15µM*	6.3µM*	14%
O=C(COc1cccc(C(F)(F)F)c1)Nc1ccc(S(=O)(=O)N2CCCC2)cc1	-10%	?	7%	20%	11µM*	-100%
COc1cc(/C=N/NC(=O)c2cc[n+]([O-])cc2)ccc1O	58%	-1%	1%	28%	17%	14%
O=C(Nc1nc(-c2ccccc2)cs1)c1ccccc1NS(=O)(=O)c1ccc(F)cc1	-18%	13µM*	-80%	3.7µM*	?	6%
N=c1c(C(=O)NCC2CCCO2)cc2c(=O)n3ccccc3nc2n1C1CCCCC1 (stereo not drawn)	0%	-7%	5%	2.6µM*	1%	21%
COc1ccc(C(=O)N2CCN(c3nc(C4CC4)nc4sc(C)c(C)c34)CC2)cc1	-15%	12µM*	-4%	-16%	?	-20%
CCN(CC)CCOC(=O)c1ccc(NC(=O)CCCN2C(=O)S/C(=C/c3ccc(OC)cc3)C2=S)cc1	?	2.6µM*	-7%	-9%	14µM*	23%
Cc1nn(-c2ccccn2)c2c1C(=O)CC(C)(C)C2Br (stereo not drawn)	3%	15µM*	-2%	?	-25%	-5%
CC(C(=O)Nc1ccc(Cl)cc1Cl)N1C(=O)NC2(CCCCCCC2)C1=O (stereo not drawn)	-9%	?	1%	-4%	?	/
O=C(O)CNC(=O)/C(=C\c1cccc([N+](=O)[O-])c1)NC(=O)c1ccco1	0%	11%	2%	-7%	3%	13%
CCOc1ccccc1CNC(=O)C1CCCN(c2nc3ccccc3o2)C1 (stereo not drawn)	/	12%	-2%	3.7µM*	/	-33%
CCC(=O)N1CCN(c2ccc(NC(=O)c3ccc([N+](=O)[O-])o3)cc2)CC1	13%	10µM*	-1%	417%	?	-1%
O=C(NCc1ccccn1)C1CCN(S(=O)(=O)N2CCC3(CC2)OCCO3)CC1	53%	-6%	-4%	10µM*	5%	0%
CCOC(=O)/C(C#N)=C/Nc1ccccc1NS(=O)(=O)c1ccc(C)c(C)c1	42%	?	-1%	2.9µM*	18%	0%
SMILES	AMA1 RON2 block	Pf growth 48h	SARS PLP yeast	Pf growth 96h	HCV inhibitor	NS1 inh
CCc1ccc(NC(=O)CSc2nnnn2C)cc1	0%	141%	-2%	15%	-2%	-5%
CCOc1ccccc1NC(=O)Nc1ccc2c(c1)OCO2	-7%	23%	-3%	65%	?	-24%
COc1ccc(NS(=O)(=O)c2cc(NC(=O)c3cccs3)ccc2N2CCCC2)cc1	-26%	-15%	7%	?	?	?
N#C/C(=C/c1ccc(-c2cccc([N+](=O)[O-])c2)o1)C(=O)Nc1nc(-c2cccs2)cs1	0%	/	/	/	-19%	/
CC(C)(C)c1ccc(OCCNCc2ccccc2)cc1	-19%	-16%	1%	-21%	0%	-15%
O=C1CCCCN1CCCC(=O)N1CCCC(Nc2ccc(F)c(F)c2)C1 (stereo not drawn)	-4%	-13%	3%	70%	11%	23%
Cc1ccc(N2CC(C(=O)N3CCC(c4nc5ccccc5[nH]4)CC3)CC2=O)cc1C (stereo not drawn)	-7%	?	-4%	10µM*	-5%	/
Cc1c(C(=O)NCc2cccnc2)oc2ccc(S(=O)(=O)N3CCCCC3)cc12	1%	5.2µM*	7%	?	?	-15%
CC1(c2ccccc2Br)NC(=O)N(CC(=O)NC2CCCCC2)C1=O (stereo not drawn)	-3%	?	-10%	12µM*	14%	/
O=C(NCCCl)NNc1c(Cl)cc(Cl)cc1Cl	-9%	-30%	0%	?	-1%	/
CCOc1ccc(NC(=O)CC2C(=O)N(c3ccc(OC)c(Cl)c3)C(=S)N2C2CC2)cc1 (stereo not drawn)	7%	?	0%	?	-14%	-4%
COc1ccc(-c2csc(NC(=O)C(CC(=O)O)N3CCOCC3)n2)cc1 (stereo not drawn)	-8%	1.3µM*	/	12µM*	14%	16%

Bioassay records: PubChem, National Center for Advancing Translational Sciences (NCATS)
